# In the antibiotic and cytotoxicity screens of Wong et al. (2023):
# Among all 39,000 compounds or so, about 1,500 (3.8%) were called active. The sample as a whole holds a higher share of actives than the screen did.
# System: HSkMC (human skeletal muscle cells)
# Test: cytotoxicity call (relative viability < 0.9)
# Details: 10 µM
row,SMILES,cytotoxicity call
1,CC(C)NC(=O)N(C)C[C@@H]1Oc2ccc(NC(=O)C3CCCCC3)cc2C(=O)N([C@@H](C)CO)C[C@H]1C,inactive
2,CCS(=O)(=O)CCn1c([N+](=O)[O-])cnc1C,inactive
3,C[C@@H]1CO[C@]2(O[C@H]3C[C@H]4[C@H]5C[C@H](O[C@H]6O[C@@H](C)[C@@H](O)[C@@H](O[C@@H]7O[C@@H](C)[C@H](O)[C@@H](O)[C@H]7O)[C@@H]6O)[C@H]6C[C@@H](O)CC[C@]6(C)[C@@H]5CC[C@]4(C)[C@H]3[C@@H]2C)[C@@H](O)C1,inactive
4,C[C@@H]1CN([C@@H](C)CO)C(=O)c2cc(N(C)C)ccc2O[C@@H](C)CCCCO[C@@H]1CN(C)C(=O)CCCN(C)C,inactive
5,CCCNC(=O)N[C@@H]1C=C[C@@H](CC(=O)N2CCN(C)CC2)O[C@@H]1CO,inactive
6,C[C@@H]1CN([C@@H](C)CO)C(=O)c2cc(NC(=O)Nc3ccc(F)cc3)ccc2O[C@@H](C)CCCCO[C@@H]1CN(C)Cc1ccc(C(=O)O)cc1,inactive
7,CC(C)NC(=O)N[C@H]1C=C[C@H](CC(=O)NCCN2CCCC2)O[C@H]1CO,inactive
8,C[C@H](CO)N1C[C@H](C)[C@H](CN(C)Cc2ccc(Cl)c(Cl)c2)OCCCC[C@H](C)Oc2ccc(NC(=O)c3ccccc3)cc2C1=O,inactive
9,C[C@@H]1CC[C@@]2(OC1)O[C@H]1C[C@H]3[C@H]4C[C@@H](O)[C@H]5C[C@@H](O[C@@H]6O[C@H](CO)[C@H](O[C@@H]7O[C@H](CO)[C@@H](O)[C@H](O[C@@H]8OC[C@@H](O)[C@H](O)[C@H]8O)[C@H]7O[C@@H]7O[C@H](CO)[C@@H](O)[C@H](O)[C@H]7O)[C@H](O)[C@H]6O)CC[C@]5(C)[C@@H]4CC[C@]3(C)[C@H]1[C@@H]2C,active
10,Cc1ccc(S(=O)(=O)Nc2ccc3c(c2)C(=O)N([C@H](C)CO)C[C@H](C)[C@H](CN(C)Cc2ccc(-c4ccccc4)cc2)O3)cc1,active
11,C[C@H](CO)N1C[C@H](C)[C@@H](CN(C)C(=O)Cc2ccncc2)Oc2ncc(C#CC3(O)CCCC3)cc2C1=O,inactive
12,CN(C)CCCNC(=O)C[C@@H]1CC[C@H]2[C@H](COc3ccc(NC(=O)NC4CCCC4)cc3C(=O)N2C)O1,inactive
13,COC1=C2C[C@H](C)C[C@H](OC)[C@@H](O)[C@H](C)/C=C(\C)[C@H](OC(N)=O)[C@H](OC)/C=C/C=C(\C)C(=O)NC(=CC1=O)C2=O,inactive
14,Clc1ccc(CSC(Cn2ccnc2)c2ccc(Cl)cc2Cl)cc1.O=[N+]([O-])O (stereo unspecified),active
15,C[C@H]1CN([C@@H](C)CO)C(=O)Cc2cc(NC(=O)CCCCCC(=O)Nc3ccccc3N)ccc2O[C@H]1CN(C)S(C)(=O)=O,inactive
16,O=C(CCCCCNC(=O)OCc1ccc(CO[C@@H]2C[C@H](c3ccc(C(F)(F)F)cc3)C=C(C(=O)N3CCN(Cc4ccc5c(c4)OCO5)CC3)O2)cc1)NO,inactive
17,C[C@@H]1CN([C@@H](C)CO)C(=O)c2cc(NC(=O)Nc3ccccc3)ccc2O[C@@H]1CN(C)Cc1ccc(Oc2ccccc2)cc1,active
18,CC(C)NC(=O)Nc1ccc2c(c1)CC(=O)N([C@@H](C)CO)C[C@H](C)[C@H](CN(C)Cc1ccc(-c3ccccc3)cc1)O2,inactive
19,C[C@@H]1CN([C@@H](C)CO)C(=O)Cc2cc(NS(=O)(=O)c3ccc(Cl)cc3)ccc2O[C@@H]1CN(C)Cc1ccc(C(F)(F)F)cc1,active
20,C[C@@H](O)[C@@H](O)[C@@H](O)C/C=N/NC(=O)c1ccc(C(=O)NO)cc1,inactive
21,C[C@@H]1O[C@H](O[C@H]2[C@H](OC(=O)[C@]34CCC(C)(C)C[C@@H]3C3=CC[C@@H]5[C@@]6(C)CC[C@H](O[C@@H]7O[C@@H](C)[C@H](O[C@@H]8OC[C@@H](O)[C@H](O)[C@H]8O)[C@@H](O)[C@H]7O)C(C)(C)[C@@H]6CC[C@@]5(C)[C@]3(C)C[C@@H]4O)OC[C@H](O)[C@H]2O)[C@H](O)[C@H](O)[C@H]1O[C@@H]1O[C@H](CO)[C@@H](O)[C@H](O)[C@H]1O,inactive
22,CCC(C)C1OC2(C=CC1C)CC1CC(CC=C(C)C(OC3CC(OC)C(OC4CC(OC)C(O)C(C)O4)C(C)O3)C(C)C=CC=C3COC4C(OC)C(C)=CC(C(=O)O1)C34O)O2 (stereo unspecified),active
23,CSCC[C@H](NC(=O)[C@@H](N)Cc1c[nH]c2ccccc12)C(=O)N[C@@H](CC(=O)O)C(=O)N[C@@H](Cc1ccccc1)C(N)=O,inactive

row,SMILES,cytotoxicity call
1,CC1C=CC=CC=CC=CC=CC=CC=CC(OC2OC(C)C(O)C(N)C2O)CC2OC(O)(CC(O)CC(O)C(O)CCC(O)CC(O)CC(=O)OC(C)C(C)C1O)CC(O)C2C(=O)O (stereo unspecified),inactive
2,CN(C)C(=O)c1cccc(-c2ccc3n(c2=O)C[C@H]2[C@H](CO)[C@@H](C(=O)NCC4CC4)N[C@@H]32)c1,inactive
3,CC1=C2C/C=C(\C)[C@H](O[C@H]3O[C@@H](CO)[C@@H](O)[C@@H](O)[C@@H]3O)C/C=C(\C)C[C@@H]2OC1=O,inactive
4,COC(=O)CCC(C)C1CCC2C3C(O)CC4CC(O)CCC4(C)C3CC(O)C12C (stereo unspecified),inactive
5,O=C(NCCO)c1cc2ccccc2oc1=O,inactive
6,Cc1ccc(CN)cc1Cl,inactive
7,C[C@@H]1CN([C@@H](C)CO)C(=O)Cc2cc(NS(=O)(=O)c3cccs3)ccc2O[C@@H]1CN(C)S(=O)(=O)c1cccs1,inactive
8,C[C@@H]1CC[C@@]2(OC1)O[C@H]1C[C@H]3[C@H]4CC=C5C[C@@H](O[C@@H]6O[C@H](CO)[C@@H](O[C@@H]7O[C@@H](C)[C@H](O)[C@@H](O)[C@H]7O[C@@H]7O[C@@H](C)[C@H](O)[C@@H](O)[C@H]7O)[C@H](O)[C@H]6O)CC[C@]5(C)[C@@H]4CC[C@]3(C)[C@H]1[C@@H]2C,active
9,COC1CC(OC2C(C)=CCC3CC(CC4(CCC(C)C(C5CCCCC5)O4)O3)OC(=O)C3C=C(C)C(=NO)C4OCC(=CC=CC2C)C34O)OC(C)C1O (stereo unspecified),active
10,CC(C)[C@@H](CC[C@@H](C)[C@H]1CC[C@H]2[C@@H]3[C@H](O)C[C@H]4C[C@@H](NCCCNCCCCNCCCN)CC[C@]4(C)[C@H]3CC[C@]12C)OS(=O)(=O)O,active
11,C[C@H](CO)N1C[C@H](C)[C@@H](CN(C)C(=O)c2ccccn2)Oc2cc(C#Cc3ccc(F)cc3)ccc2S1(=O)=O,inactive
12,C[C@H](CO)N1C[C@H](C)[C@@H](CN(C)C(=O)Nc2cccc3ccccc23)Oc2ccc(NC(=O)Nc3ccc(F)cc3)cc2C1=O,inactive
13,CC(=O)OC1C(=O)C2(C)C(O)CC3OCC3(OC(C)=O)C2C(OC(=O)c2ccccc2)C2(O)CC(OC(=O)C(O)C(NC(=O)c3ccccc3)c3ccccc3)C(C)=C1C2(C)C (stereo unspecified),inactive
14,COCC(=O)Nc1ccc2c(c1)OC[C@@H](C)N(C(=O)Cc1ccccn1)C[C@@H](C)[C@@H](OC)CN(C)C2=O,inactive
15,COc1ccc2nc3cc(Cl)ccc3c(Nc3cc(CN4CCCC4)c(O)c(CN4CCCC4)c3)c2n1.O=P(O)(O)O.O=P(O)(O)O.O=P(O)(O)O.O=P(O)(O)O,inactive
16,C[C@H]1CN([C@@H](C)CO)C(=O)Cc2cc(NC(=O)C3CCCCC3)ccc2O[C@@H]1CN(C)Cc1ccc(Oc2ccccc2)cc1,inactive
17,Cc1ccc(S(=O)(=O)N(C)C[C@@H]2Oc3ccc(NS(=O)(=O)c4cn(C)cn4)cc3C(=O)N([C@@H](C)CO)C[C@@H]2C)cc1,inactive
18,Cc1ccc(S[C@]2(C(=O)O)CC(=O)N(Cc3ccccc3C(F)(F)F)[C@@H]2c2ccc(CO)cc2)cc1,inactive
19,C[C@@H]1CN([C@@H](C)CO)S(=O)(=O)c2ccc(C#CCC3CCCC3)cc2O[C@@H]1CN(C)C(=O)CN(C)C,inactive
20,CC1CCC2(OC1)OC1CC3C4CC=C5CC(O)CCC5(C)C4CCC3(C)C1C2C (stereo unspecified),inactive
21,C[C@H](CO)N1C[C@H](C)[C@H](CN(C)C(=O)Nc2ccc(F)cc2)OCCCC[C@H](C)Oc2ccc(NS(=O)(=O)c3ccccc3)cc2C1=O,inactive
22,C[C@H]1CN([C@@H](C)CO)C(=O)Cc2cc(NC(=O)Nc3ccc4c(c3)OCO4)ccc2O[C@H]1CN(C)Cc1ccc(Cl)c(Cl)c1,active
23,O=C1O[C@@H](c2ccccc2)[C@@H](c2ccccc2)N2[C@@H](c3ccc(OCCO)cc3)[C@]3(C(=O)Nc4ccc(C#CC5=CCCCC5)cc43)[C@@H](C(=O)NC[C@H](O)c3ccccc3)[C@H]12,inactive
